Among the data in article PMC5700166 are binding signal values, retold here.

Test [1] addresses T1, GST-Nv-NF-kB (Ser allele) (Nematostella vectensis, UniProt A7UNT2 2-411).
T1 sequence: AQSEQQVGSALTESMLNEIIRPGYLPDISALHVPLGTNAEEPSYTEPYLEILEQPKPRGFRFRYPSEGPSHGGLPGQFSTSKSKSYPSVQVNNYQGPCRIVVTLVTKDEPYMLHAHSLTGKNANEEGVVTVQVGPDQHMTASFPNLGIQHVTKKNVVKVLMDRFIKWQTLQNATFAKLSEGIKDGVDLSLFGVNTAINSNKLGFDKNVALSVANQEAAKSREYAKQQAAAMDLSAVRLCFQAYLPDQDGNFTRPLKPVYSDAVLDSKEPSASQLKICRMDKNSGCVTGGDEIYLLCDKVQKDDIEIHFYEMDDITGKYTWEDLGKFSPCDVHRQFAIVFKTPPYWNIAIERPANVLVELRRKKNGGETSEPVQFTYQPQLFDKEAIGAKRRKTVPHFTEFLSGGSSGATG
Kind of test: protein-binding microarray (PBM); PBM: ~300 nM protein, 6 mM HEPES pH 7.8, 80 mM KCl, 0.5 mM EDTA, 0.5 mM EGTA, 6% glycerol, 35 ng/ul poly-dIdC, 1% milk, 1 h, room temperature; Ap Aiptasia and Nv Nematostella (sea anemones) / Co Capsaspora / Aq Amphimedon (sponge) / Dm Drosophila / Hu human; RHD is the Rel homology domain; high values mean tight binding. The conditions noted are these: dsDNA, one strand shown.

Another test addresses GST-Hu-p50 (Homo sapiens, UniProt P19838 7-356). Described as above. The note with it: dsDNA, one strand shown.

GST-Hu-p50, sequence (P19838 7-356): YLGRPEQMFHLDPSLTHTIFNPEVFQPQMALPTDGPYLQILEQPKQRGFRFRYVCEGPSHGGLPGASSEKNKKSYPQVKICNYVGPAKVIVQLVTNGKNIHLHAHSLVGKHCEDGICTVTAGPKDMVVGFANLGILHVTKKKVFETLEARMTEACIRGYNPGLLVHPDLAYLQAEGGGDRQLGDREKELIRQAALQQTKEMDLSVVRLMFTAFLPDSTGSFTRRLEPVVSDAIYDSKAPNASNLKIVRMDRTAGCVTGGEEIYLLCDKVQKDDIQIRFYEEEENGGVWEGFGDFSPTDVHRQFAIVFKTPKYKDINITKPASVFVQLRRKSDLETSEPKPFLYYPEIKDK

Turning to “CCGATTAACATCAAAAAAGACCCTGATGTTAATCGGGTCTTGATTCGCTTGACGCTGCTG”, the binding signal in test [1] is 3.81 z-score; with GST-Hu-p50, 3.95 z-score.
For “CCGATTAACATCAACTTTCCCAGTGATGTTAATCGGGTCTTGATTCGCTTGACGCTGCTG”, in that order: 1.7 z-score and 1.59 z-score.
The matching figures for “CCGATTAACATCAGGGGCGGGAATGATGTTAATCGGGTCTTGATTCGCTTGACGCTGCTG”: 3.18 z-score and 2.9 z-score.
As for “CCGATTAACATCAAAATAATCCCTGATGTTAATCGGGTCTTGATTCGCTTGACGCTGCTG”, the binding signal in test [1] was found to be 3.57 z-score; with GST-Hu-p50, 3.58 z-score.
“CCGATTAACATCAGGGAAGCACCTGATGTTAATCGGGTCTTGATTCGCTTGACGCTGCTG”: the binding signal in test [1] came out at 3.97 z-score; in the test with GST-Hu-p50 it was 5.24 z-score.
The matching figures for “CCGATTAACATCAGGACTACCCCTGATGTTAATCGGGTCTTGATTCGCTTGACGCTGCTG”: 1.61 z-score and 3.02 z-score.
For “CCGATTAACATCAGGGGGGGTTATGATGTTAATCGGGTCTTGATTCGCTTGACGCTGCTG”, in that order: 4.34 z-score and 4.91 z-score.
The matching figures for “CCGATTAACATCACAAATGGGAATGATGTTAATCGGGTCTTGATTCGCTTGACGCTGCTG”: 1.63 z-score and 1.06 z-score.
Take “CCGATTAACATCAGGGGGCGCACTGATGTTAATCGGGTCTTGATTCGCTTGACGCTGCTG”: the values for the binding signal (in test [1]; in the test with GST-Hu-p50) were 2.76 z-score and 4.11 z-score, respectively.
For “CCGATTAACATCAAATATACCCCTGATGTTAATCGGGTCTTGATTCGCTTGACGCTGCTG”, in that order: 2.88 z-score and 2.88 z-score.
The matching figures for “CCGATTAACATCAGGAATGTCCCTGATGTTAATCGGGTCTTGATTCGCTTGACGCTGCTG”: 3.65 z-score and 3.77 z-score.
For “CCGATTAACATCAGGGACCGCCCTGATGTTAATCGGGTCTTGATTCGCTTGACGCTGCTG”, in that order: 1.35 z-score and 3.16 z-score.
Consider “CCGATTAACATCAGAAATCCCACTGATGTTAATCGGGTCTTGATTCGCTTGACGCTGCTG”, for which the binding signal in test [1] came out at 1.91 z-score; with GST-Hu-p50, 2.66 z-score.
Turning to “CCGATTAACATCAAAAACTACCCTGATGTTAATCGGGTCTTGATTCGCTTGACGCTGCTG”, the binding signal in test [1] was found to be 4.59 z-score; with GST-Hu-p50, 3.73 z-score.
For “CCGATTAACATCAGGGGGTGTTATGATGTTAATCGGGTCTTGATTCGCTTGACGCTGCTG”, in that order: 4.85 z-score and 5.17 z-score.
For “CCGATTAACATCACGAGTTTCCCTGATGTTAATCGGGTCTTGATTCGCTTGACGCTGCTG”, in that order: 5.41 z-score and 2.39 z-score.
In the case of “CCGATTAACATCAGGGAGTCCCATGATGTTAATCGGGTCTTGATTCGCTTGACGCTGCTG”, the binding signal in test [1] is 2.92 z-score; with GST-Hu-p50, 3.1 z-score.
For “CCGATTAACATCAGGGGTTCACCTGATGTTAATCGGGTCTTGATTCGCTTGACGCTGCTG”, in that order: 3.04 z-score and 3.78 z-score.
The matching figures for “CCGATTAACATCAAGGGGGTCCCTGATGTTAATCGGGTCTTGATTCGCTTGACGCTGCTG”: 3.02 z-score and 3.68 z-score.
Consider “CCGATTAACATCAGGGGGTGATATGATGTTAATCGGGTCTTGATTCGCTTGACGCTGCTG”, for which the binding signal in test [1] is 4.45 z-score; with GST-Hu-p50, 3.97 z-score.
For “CCGATTAACATCAGGAATACCCCTGATGTTAATCGGGTCTTGATTCGCTTGACGCTGCTG”, in that order: 4.15 z-score and 5.04 z-score.
The matching figures for “CCGATTAACATCAGGATCTTCCCTGATGTTAATCGGGTCTTGATTCGCTTGACGCTGCTG”: 1.87 z-score and 1.9 z-score.
The matching figures for “CCGATTAACATCAGGCACTCCCCTGATGTTAATCGGGTCTTGATTCGCTTGACGCTGCTG”: 2.69 z-score and 3.37 z-score.
Regarding “CCGATTAACATCAGGCCATCCCCTGATGTTAATCGGGTCTTGATTCGCTTGACGCTGCTG”, the binding signal in test [1] was found to be 3.8 z-score; with GST-Hu-p50, 3.33 z-score.
For “CCGATTAACATCAGGACCGTCCCTGATGTTAATCGGGTCTTGATTCGCTTGACGCTGCTG”, in that order: 1.36 z-score and 2.66 z-score.
The matching figures for “CCGATTAACATCACCGAATTTGGTGATGTTAATCGGGTCTTGATTCGCTTGACGCTGCTG”: 1.14 z-score and 2.09 z-score.
Take “CCGATTAACATCAGGAGTCTCCCTGATGTTAATCGGGTCTTGATTCGCTTGACGCTGCTG”: the binding signal (in test [1]; with GST-Hu-p50) was 1.4 z-score throughout.
As for “CCGATTAACATCAAATAAATCCCTGATGTTAATCGGGTCTTGATTCGCTTGACGCTGCTG”, the binding signal was determined as 3.53 z-score in test [1] and 3.29 z-score with GST-Hu-p50.
For “CCGATTAACATCAGAAGATTCCCTGATGTTAATCGGGTCTTGATTCGCTTGACGCTGCTG”, in that order: 3.95 z-score and 4.09 z-score.
For “CCGATTAACATCAGGGGGTGTACTGATGTTAATCGGGTCTTGATTCGCTTGACGCTGCTG”, in that order: 3.99 z-score and 4.44 z-score.
For “CCGATTAACATCACTTTACCCCCTGATGTTAATCGGGTCTTGATTCGCTTGACGCTGCTG”, in that order: 4.4 z-score and 3.42 z-score.
Regarding “CCGATTAACATCAGGGAAAGTAATGATGTTAATCGGGTCTTGATTCGCTTGACGCTGCTG”, the binding signal is 5.14 z-score in test [1] and 3.58 z-score with GST-Hu-p50.
The matching figures for “CCGATTAACATCAGGGGGTACACTGATGTTAATCGGGTCTTGATTCGCTTGACGCTGCTG”: 3.94 z-score and 3.13 z-score.
